# Bioassay records: PubChem BioAssay, Sanford-Burnham Center for Chemical Genomics
# SENP8 block-1: inhibitors of human SENP8 protease; Q96LD8; purified SENP8, Z-RLRGG-aminoluciferin cleavage, luminescence; inhibition, % at 10 µM; actives 1.2% (n = 330,000); AID 2540; in the data active means inhibition above about 50%
# Target sequence (Q96LD8 whole entry, looked up): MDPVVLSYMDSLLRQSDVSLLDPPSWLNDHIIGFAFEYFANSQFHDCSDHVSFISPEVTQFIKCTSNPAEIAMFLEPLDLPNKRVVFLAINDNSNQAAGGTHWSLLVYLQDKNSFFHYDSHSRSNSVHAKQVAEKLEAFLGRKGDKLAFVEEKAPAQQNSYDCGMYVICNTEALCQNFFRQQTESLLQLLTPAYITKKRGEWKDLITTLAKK
# SENP7 inh: blocks the human protease SENP7 | inhibition, % at 5 µM | Q9BQF6 | recombinant SENP7, Z-RLRGG-aminoluciferin luminescence, 40 min | actives 1.5% (n = 330,000);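 active means inhibition above about 50% at the single test dose, limit read from the data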;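 further: plate controls were DMSO with enzyme for no effect and no enzyme buffer wells for full effect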
# Target sequence (Q9BQF6 706-1050 limits assumed): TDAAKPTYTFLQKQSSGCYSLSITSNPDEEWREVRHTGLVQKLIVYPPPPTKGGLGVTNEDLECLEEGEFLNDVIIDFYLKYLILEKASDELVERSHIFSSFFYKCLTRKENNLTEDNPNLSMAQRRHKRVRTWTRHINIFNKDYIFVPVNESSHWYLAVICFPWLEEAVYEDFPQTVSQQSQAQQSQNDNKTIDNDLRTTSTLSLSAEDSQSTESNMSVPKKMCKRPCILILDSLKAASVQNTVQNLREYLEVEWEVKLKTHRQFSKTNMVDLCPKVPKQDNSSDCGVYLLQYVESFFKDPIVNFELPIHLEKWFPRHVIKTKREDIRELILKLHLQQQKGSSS
# SENP8 block-2: SENP8 (human) protease inhibition | actives 0.64% (n = 360,000) | AID 602440 | recombinant SENP8, Nedd8 substrate fluorescence | Q96LD8 | inhibition, % at 20 µM; in the data active means inhibition mostly above about 40%, no sharp cut-off; inactive means mostly below about 27%
# PPC-1+TRAIL kill: kills PPC-1 cancer cells in the presence of TRAIL; PPC-1 cells + TRAIL, ATPLite viability luminescence; cell killing (% activity), % at 4 µM or 5 µM; actives 0.41% (n = 220,000); AID 1443;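 active means cell killing above 50% in the first pass at 4 µM, then a duplicate retest at 5 µM averaging 50% or more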;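 further: plate controls were cells with TRAIL plus DMSO for no effect and medium-only wells lacking cells for full effect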
# SENP6 inh: SENP6 protease inhibition; Q9GZR1; Recombinant SENP6 catalytic domain, aminoluciferin luminescence; inhibition, % at 10 µM; actives 1.8% (n = 330,000); AID 2599;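 active means inhibition above about 50% at the single tested dose, limit read from the data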;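 further: plate controls were DMSO wells with enzyme for no effect and DMSO wells lacking enzyme for full effect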
# TRAIL sens C8: sensitizes caspase-8 expressing cells to TRAIL. NB7+C8 cells + TRAIL, ATPlite viability luminescence. inhibition (viability loss, TRAIL sensitization), % at 10 µM. actives 1% (n = 360,000). AID 624354;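 active means compounds causing at least 50% loss of cell viability in the single-dose screen, relative to plate controls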
# SENP8 conf: confirmation of human SENP8 protease inhibitors; shares compounds with SENP8 block-2; AID 624319; inhibition, % at 25 µM; purified SENP8, Nedd8-AMC/pro-Nedd8 cleavage fluorescence, 30 min; actives 15% (n = 1,400); in the data active means inhibition mostly above about 39%, no sharp cut-off; inactive means mostly below about 34%
# Active calls of the source: *; i = inactive; / = no result shown. Hits are enriched below; roughly 3% of the tested compounds scored in any of these assays.
SMILES,SENP8 block-1,SENP7 inh,SENP8 block-2,PPC-1+TRAIL kill,SENP6 inh,TRAIL sens C8,SENP8 conf
Oc1ccccc1-c1cc(C(F)(F)F)[nH]n1,/,/,/,2,/,/,/
Cc1ccc(CSc2nnc(-c3ccncc3)n2C)cc1,2,5,-3,0,7,-10,/
COc1ccccc1C(=O)NCCC(=O)Nc1nc2ccccc2[nH]1,-7,-6,-6,/,-6,-6,/
O=[N+]([O-])c1ccc(C=NNC(=S)NN=Cc2ccc([N+](=O)[O-])cc2)cc1,/,/,70*,/,/,9,13
O=C(Cn1cc([N+](=O)[O-])cn1)NCc1ccccc1,-1,1,9,/,9,-11,/
Cc1cccc(N2C(=O)Cc3ccccc3C2=O)c1,20,24,82*,/,31,-32,43
O=C(/C=C/c1ccc2c(c1)OCO2)c1ccc(O)cc1O,/,/,40*,/,/,10,16
COc1ccc(C(c2nnnn2CCc2ccccc2)N2CCN(C3CCCC3)CC2)cc1 (centres undefined),2,0,21,13,-6,9,/
CC1=C(C(N)=O)C(c2ccccc2)n2nc(-c3ccncc3)nc2N1 (centres undefined),6,4,0,-4,13,2,/
Cc1nccn1CC1CCc2c(c3ccccc3n2C)C1=O (centres undefined),6,-12,-6,/,-4,-1,/
Cc1n[nH]c(=O)c2c(NC(=O)COC(=O)Cc3ccc(Cl)cc3Cl)oc(C)c12,5,4,12,/,-6,-9,/
CC1(C)C(=O)Nc2ccccc2N1C(=O)COC(=O)Cc1ccc(Cl)c(Cl)c1,0,0,-1,/,-4,-13,/
CC(=O)NN1C(=O)c2ccc3c4c(ccc(c24)C1=O)C(=O)N(NC(C)=O)C3=O,11,20,35*,/,28,47,54*
O=C(Nc1ccnc(-c2ccncc2)n1)c1ccccc1Cl,2,-2,4,14,-4,-2,/
COc1ccccc1NC(=O)COc1ccc(/C=N/NS(=O)(=O)c2ccc(C)cc2)cc1,-4,-2,47*,2,-23,-6,14
Cc1ccc(S(=O)(=O)Nc2c(C(=O)O)[nH]c3ccccc23)c(C)c1,9,1,-32,/,4,-9,/
N#C/C(=C\C1=C(N2CCOCC2)C(=C/c2cccc([N+](=O)[O-])c2)/CC1)C(=O)Nc1ccccc1F,/,/,48*,2,/,14,19
Nc1nc[nH]c(=O)c1N=Cc1ccccc1,-9,9,-238,1,4,10,/
CCC(=O)Nc1ccccc1Nc1cc(C#N)c(C#N)cc1[N+](=O)[O-],0,2,42*,16,-19,6,18
N#CCc1ccc(NC(=O)c2ccc(CN3CCc4ccccc4C3)cc2)cc1,4,4,59*,/,13,18,12
CCCC1CCC(=NNC(=O)CNc2ccc(OC)cc2)CC1 (centres undefined),0,0,59*,27,-7,13,13
Cc1cc(Nc2ccccc2)c2c([N+](=O)[O-])cc(C)c(C)c2n1,4,6,45*,19,7,4,2
COC/C=C/C1=CC2=CC(=O)C(C)(OC(=O)c3cnc4ccccc4n3)C(=O)C2=CN1c1ccc(CO)cc1 (centres undefined),-3,12,/,/,-55,/,/
Cc1cc(OCc2cc(C(=O)N3CCCCCC3)no2)cc(C)c1Cl,-10,-3,9,/,13,10,/
Cc1ccc(-n2c(SCC(=O)N3CCCCC3)nc(O)c(Cc3ccccc3)c2=O)cc1,1,0,13,/,18,-4,/
SMILES,SENP8 block-1,SENP7 inh,SENP8 block-2,PPC-1+TRAIL kill,SENP6 inh,TRAIL sens C8,SENP8 conf
Cc1oc2cc3oc(=O)c(CCC(=O)N[C@H](C(=O)O)C(C)C)c(C)c3cc2c1C,-6,-4,-290,/,-49,-6,/
CCC(C)[C@H](NS(=O)(=O)c1ccc(C)cc1)C(=O)N1CCC(C(=O)N2CCC(C(=O)OC)CC2)CC1 (some centres undefined),-3,6,46*,/,13,-12,3
O=C(NNC(=O)c1ccc(-c2ccccc2)cc1)Nc1ccccc1F,2,6,3,/,2,-2,/
Cc1[nH][nH]c(=O)c1C(c1ccc(-c2cccc(C(=O)O)c2)o1)c1c(C)[nH][nH]c1=O,19,16,52*,4,39,-3,70*
COc1ccc(Cn2cc(CN3CCc4onc(-c5ccc(Br)cc5)c4C3=O)nn2)cc1,/,/,26,/,/,9,/
Clc1ccc(-c2nnc(-c3cccnc3)o2)cc1,-4,-1,19,/,9,-16,/
CN(C(=S)Nc1cccnc1)c1ccc(O)cc1,/,/,40*,8,/,-1,12
CCOc1ccc(Nc2nc(N)c([N+](=O)[O-])c(N3CCN(C)CC3)n2)cc1,-5,-5,47*,/,-21,-22,12
Cc1cccc(C(=O)O/N=C(\N)c2ccc(Br)cc2)c1,8,25,-5,1,38,35,/
Cc1nn2c(-c3ccc(Cl)cc3)nnc2s1,-7,5,21,4,5,-29,/
Cc1nc(-[n+]2nc(-c3ccncc3)nn2-c2ccccc2)sc1C,/,/,41*,/,/,-11,29
CCCC(C)C(=O)Nc1ccc(Cl)cc1Cl (centres undefined),-5,-1,10,2,3,0,/
CN1CCN(Cc2nc3ccccc3c(=O)n2Cc2nc(-c3ccc([N+](=O)[O-])cc3)cs2)CC1,-4,-7,47*,-7,0,2,17
O=C(NNc1ccccc1)Nc1cc(Cl)ccc1Cl,/,/,48*,/,/,3,10
O=C(NCCCN1CCOCC1)c1cccc(S(=O)(=O)Nc2ccccc2Cl)c1,-3,-14,-1,/,-7,-1,/
O=C(N/N=C/c1ccc([N+](=O)[O-])o1)c1ccncc1,-2,-9,54*,9,11,28,28
CC(C)(C)c1ccc(CN2N=C(/C=C/c3ccccc3)CCC2=O)cc1,-4,-9,-27,7,-28,-1,/
O=C1OC(N2C(=O)CC[C@H]2C(=O)Nc2ccc(Br)cc2F)c2ccccc21 (some centres undefined),-1,-5,54*,/,-16,3,6
Cc1ccc(Cn2nc(-c3ccccc3)nc2-c2ccccc2)cc1,59*,68*,44*,15,74*,8,3
COc1cc(OC)cc(-c2c(-c3ccsc3)c3cc(Br)ccc3n2C)c1,-3,-4,-308,/,-14,11,/
